This note sets out measurements from PubChem BioAssay AID425 (Sanford-Burnham Center for Chemical Genomics, 2006).

Values joined by “and” are separate entries in the source; they are usually repeats but may differ in a detail not shown here. Equal entries are not always repeated. Screen size: about 110,000 compounds; about 190 (0.17%) were called active. This is one part of a sample in which actives are shown more often than they occur. Measured potencies and affinities stand elsewhere. A number with no mark means an inactive call. Cut-off read from the data, not from the text of the source: active = inhibition above about 50%; inactive = the rest.

Chain of Dual specificity protein phosphatase 6 (Rattus norvegicus) (Q64346 whole entry, looked up): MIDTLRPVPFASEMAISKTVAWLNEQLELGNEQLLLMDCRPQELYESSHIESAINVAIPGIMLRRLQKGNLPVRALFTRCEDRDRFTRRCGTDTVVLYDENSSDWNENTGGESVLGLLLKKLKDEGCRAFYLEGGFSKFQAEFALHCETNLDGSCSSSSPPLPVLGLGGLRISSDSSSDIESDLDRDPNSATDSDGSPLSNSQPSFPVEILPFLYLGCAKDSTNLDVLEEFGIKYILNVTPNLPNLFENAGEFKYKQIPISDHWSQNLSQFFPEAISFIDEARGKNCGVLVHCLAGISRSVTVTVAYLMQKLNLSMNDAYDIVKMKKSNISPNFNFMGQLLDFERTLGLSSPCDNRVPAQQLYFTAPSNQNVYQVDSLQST

The assay concerns the target Dual specificity protein phosphatase 6 (Rattus norvegicus) (UniProt Q64346). In words: inhibition of rat DUSP6 enzyme activity – biochemical, in vitro, primary screen (AID 425).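 Note: plate controls were vehicle for no effect and reference inhibitor for full effect.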 The note with it: recombinant MKP-3 phosphatase activity, fluorescence; at 20 µM; stronger effect = higher value.
As a reminder, the inhibition is the relative decrease from the control value, in per cent. For `CC(C(=O)NCc1ccccn1)N1C(=O)c2ccccc2C1=O` (configuration not stated), the inhibition is -2.2%.
Regarding `O=C(O)c1cccc(N2C(=O)CCC2=O)c1`, the inhibition was -5.5%.
On to `O=C1NC(=O)/C(=C/c2ccccc2[N+](=O)[O-])S1`, for which the inhibition is 79.4% (active).
Turning to `CCNc1ccc2noc3c2c1C(=O)c1ccccc1-3`, the inhibition was 4.2%.
In the case of `COc1cccc2c(Cl)c(CC=C(Cl)Cl)c(C)nc12`, the inhibition was 74.2% (active).
`CCc1c(C)c2ccc(OCC(C)=O)c(C)c2oc1=O`: the inhibition is 5.8%.
On to `O=C(O)c1ccccc1-c1ccccc1/C=N/O`, for which the inhibition was -1.8%.
On to `O=C(COc1ccc(Cl)cc1)Nc1ncccn1`, for which the inhibition was -2.2%.
On to `COc1ccc(Cn2c3nc4ccccc4nc3c3c(=O)n(Cc4ccco4)c(C)nc32)cc1`, for which the inhibition was 8.3%.
Regarding `Cc1ccc(NC(=O)Cn2nc(C)c3ccccc3c2=O)cc1F`, the inhibition is -2.5%.
As for `Oc1oc(-c2ccccc2)nc1C=Nc1ccc(Cl)c2cccnc12`, the inhibition is 3.9%.
Regarding `CCOC(=O)c1c2c(n(C)c1CNC(C)C)C(=O)C(=O)c1ccc(Br)cc1-2`, the inhibition was 117% (active).
Take `CCC(=O)N1CCc2cc(Br)cc(S(=O)(=O)N3CCN(C(=O)c4ccco4)CC3)c21`: the inhibition was 4.6%.
The value for `O=[N+]([O-])c1ccc(C(O)CN2CCN(C/C=C/c3ccccc3)CC2)cc1` (configuration not stated) was 3.6%.
Take `Cc1ccc(-c2ccccc2)n1-c1ccc(Cl)c(C(=O)O)c1`: the inhibition was 4.5%.
In the case of `CC(=O)NN1C(=O)/C(=C/c2cc3c(cc2[N+](=O)[O-])OCO3)SC1=S`, the inhibition was 119% (active).
The value for `O=C(c1ncc[nH]1)c1ccccc1C(=O)N1CCOCC1` was 1.3%; that for `Cc1cc2nc3s/c(=C/c4ccc(-c5ccc(Cl)cc5)o4)c(=O)n3c2cc1C` was 0.8%; that for `Cc1cc(C)n(C(=O)CNC(=O)c2ccco2)n1` was 1.1% and -4%.
Then `CC(C)(C)NC(=O)C(=O)N/N=C/c1ccc(Cl)cc1`, with -3.9%; and `COC(=O)c1c(-c2ccccc2)csc1NC(=O)CCCC(=O)O`, with 3.6%.
Consider `NC(=O)c1cc(NC(=O)COc2ccc(F)cc2)c(Cl)cc1Cl`, for which the inhibition was -1.1%.
As for `O=C(N/N=C\c1cn(Cc2ccc(Cl)c(Cl)c2)c2ccccc12)c1ccc([N+](=O)[O-])cc1`, the inhibition is -0.1%.
Regarding `O=C1c2ccccc2-c2onc3c(Cl)cc(Sc4ccccc4)c1c23`, the inhibition was 3.9%.
Take `O=C(Cc1ccccc1)Nc1cc(C(=O)O)cc(C(=O)O)c1`: the inhibition was 0.2%.
Regarding `O=c1[nH]c(=S)n(-c2cccc(Cl)c2)c(O)c1/C=C1/C=CC=N1`, the inhibition is 9%.
For the molecule `COC(=O)c1cc2c([nH]c3ccccc32)c(C)n1`, the inhibition is -4%.
Then `COc1ccc(C2C(C(C)=O)=C(O)C(=O)N2c2nc3ccccc3s2)c(OC)c1` (configuration not stated), with -1.5%.
Consider `Cc1ccc(OCCOc2ccc(C=O)cc2)cc1C`, for which the inhibition was 1.6%.
As for `Cc1c(CCC(=O)O)c(=O)oc2cc(O)ccc12`, the inhibition was 2.4%.
As for `CCc1ccc(C=NC23CN4CN(CN(C4)C2)C3)s1`, the inhibition was -1.3% and -8.8%.
Regarding `O=C1C=C/C(=N\S(=O)(=O)c2cccc([N+](=O)[O-])c2)c2ccccc21`, the inhibition was 78.3% (active).
As for `Brc1ccc(/C=N/n2c(-c3ccccc3)nnc2-c2ccccc2)cc1`, the inhibition is -2.7%.
With `CCOC(=O)C(C(=O)OCC)c1cc(Br)c2noc3c2c1C(=O)c1ccccc1-3`, the inhibition is 23.6%.
For `O=C(O)C1Nc2c(Cl)cc(Cl)cc2C2C=CCC12` (configuration not stated), the inhibition is 98.5% (active).
On to `Oc1c(Br)cc(Cl)cc1C=Nc1cccc2nsnc12`, for which the inhibition is 42.7%.
For the molecule `COc1ccccc1N1C(=O)C(=Cc2cccn2C)C(=O)NC1=S`, the inhibition is 93.6% (active).
Take `Cc1nonc1NC(=O)Nc1cccnc1`: the inhibition was -4.7%.
For the molecule `O=C(NC(Nc1ccc([N+](=O)[O-])cc1)C(Cl)(Cl)Cl)c1cccc(I)c1` (configuration not stated), the inhibition is 1.1%.
For `O=C1c2cccnc2-c2ncccc21`, the inhibition is 6.6%.
With `COC(=O)c1ccccc1NC(=O)c1ccccc1C`, the inhibition was 0.2%.
Then `O=C(Cn1nc(Cc2cccnc2)c2ccccc2c1=O)Nc1ccc2c(c1)OCO2`, with -0.1%.
`O=C(Nc1ccc(-c2cn3ccsc3n2)cc1)C1COc2ccccc2O1` (configuration not stated): the inhibition was 2.3%.
For the molecule `COc1ccc(/C=C/C(=O)NC(=S)Nc2ccc(S(=O)(=O)N=C(N)N)cc2)cc1`, the inhibition was -1.1%.
In the case of `COc1ccc(Cl)cc1C(=O)Nc1ccc(N(C)C)cc1`, the inhibition is 0.6%.
`COC(=O)N(C)c1nc2ccccc2s1`: the inhibition is -5%.
The value for `O=C(O)CCCCCN1C(=O)/C(=C2/C(=O)N(CC(=O)O)c3ccccc32)SC1=S` was 1%.
`Cc1cccc(N2C(=O)/C(=C/c3ccccc3[N+](=O)[O-])SC2=S)c1`: the inhibition is 120% (active).
For the molecule `Cc1ccc(S(=O)(=O)N(C)CCCC(=O)N2CCN(C=O)CC2)cc1`, the inhibition was -5.2%.
Then `Cn1c(O)c(N=NC(=O)COc2ccc3ccccc3c2)c2cc(Br)ccc21`, with 3%.
As for `CCOC(=O)C1=C(C)N=c2s/c(=C\c3ccc(OCC)cc3)c(=O)n2C1c1ccccc1` (configuration not stated), the inhibition was 2.8%.
Turning to `Cc1cccc(C=Nc2ccc(-c3nc4ccc(C)cc4s3)cc2)c1`, the inhibition was -2.3%.
Take `COc1ccc2nc(SCC(=O)Nc3ccccc3)[nH]c2c1`: the inhibition is -2.1%.
Turning to `COc1ccc(S(=O)(=O)/N=C2\C=C(Br)C(=O)c3ccccc32)cc1`, the inhibition is 97.9% (active).
Take `COc1ccccc1/C=C1/C(=O)NC(=O)N(c2ccccc2OC)C1=O`: the inhibition is -1.2%.
The value for `O=C(O)C1Nc2c(cccc2[N+](=O)[O-])C2C=CCC12` (configuration not stated) was 79% (active).
The value for `CCOc1ccc(N2C(=O)/C(=C/c3ccc(I)o3)C(=O)NC2=S)cc1` was 107% (active).
Then `O=C1/C(=C/c2ccco2)N2CCC1CC2`, with -0.8%.
As for `Cc1ccc(C)n1-c1ccc(OCC(=O)O)cc1`, the inhibition is 25.7%.
Take `CCSc1nnc(Cn2c(=O)sc3ccccc32)n1C`: the inhibition is 0.4%.
Take `O=C(O)c1ccc(-n2cccc2)cc1O`: the inhibition was 4.3%.
Then `O=C(NC1(O)C(=O)c2ccccc2C1=O)c1ccccc1`, with 21.6%; and `CS(=O)(=O)N(CC(=O)NCc1ccccn1)c1ccc2c(c1)OCCO2`, with -1.1%; and `COc1ccc(/C=C2\NC(=O)c3ccccc3C2=O)cc1`, with 121% (active).
Then `N#Cc1c(N)nc2c(c1-c1ccc3c(c1)OCO3)CCCCC2`, with -0.9%; and `Cc1cc(F)ccc1S(=O)(=O)Nc1c(C)n(C)n(-c2ccccc2)c1=O`, with 6.3%; and `COc1ccc(-n2c(C)cc(C)nc2=O)cc1`, with -1.5%.
Consider `NC(=O)c1cc(-c2ccccc2)sc1N`, for which the inhibition was 3.8%.
As to `CCOC(=O)c1c(C)[nH]c(/C=C(/C#N)C(N)=NCc2ccccc2)c1O`, the inhibition was 1.3%.
The value for `O=C1NC(=S)N/C1=C\c1ccc(-c2cc([N+](=O)[O-])ccc2Br)o1` was 50% (active); that for `Cc1cc([N+](=O)[O-])ccc1N1C(=O)c2ccccc2C1=O` was -1.5%; that for `COc1ccc(/C=C2/C(=N)N3N=C(C(C)C)SC3=NC2=O)cc1OC` was 0%.
On to `O=[N+]([O-])c1ccc(C2Nc3c(cccc3[N+](=O)[O-])C3C=CCC32)cc1` (configuration not stated), for which the inhibition was 5.4%.
Then `CC(C)c1ccc(NC2=NS(=O)(=O)c3cc([N+](=O)[O-])ccc32)cc1`, with 2.8%; and `O=C(Nc1cccc(NC(=O)c2cccnc2)c1)c1cccnc1`, with 5.6%.
With `Cc1ccc(S(=O)(=O)/N=C2\C=CC(=O)C=C2Cl)cc1`, the inhibition is -0.1%.
For `Nn1c(SCC(=O)NC2CCCCC2)nnc1-c1ccccc1`, the inhibition was -1.2%.
Then `Cc1ccc(-n2ncc(C(=O)N3CCc4ccccc4C3)c2NC(=O)c2ccco2)cc1C`, with -7.8%; and `Cc1c(C)c2ccc(OCC(=O)c3ccc(-c4ccccc4)cc3)cc2oc1=O`, with 1.8%; and `Cc1cc(Cl)ccc1OCCCC(=O)NC1CCN(C)CC1`, with -4.9%.
With `Cc1c(O)ccc2c1oc(=O)c1ccccc12`, the inhibition was 1.2%.
`NC(=O)c1ccccc1NC(=O)c1ccc(Cl)cc1[N+](=O)[O-]`: the inhibition is -1.7%.
On to `O=C1C=C(C(c2ccccc2)c2ccccc2)C(=O)c2ccccc21`, for which the inhibition is 6.7%.
With `CCOC(=O)C1=C(C)NC2=C(C(=O)CCC2)C1c1ccc(OCc2cccc(F)c2)c(OC)c1` (configuration not stated), the inhibition is 2.1%.
As to `CCn1nc(NC(=O)c2ccncc2)c2cc3cc(C)ccc3nc21`, the inhibition was -13.2%.
Consider `O=C1C(Cl)=C/C(=N\S(=O)(=O)c2ccc(Cl)cc2)C(Cl)=C1Cl`, for which the inhibition is -1%.
As for `CCN(CC)c1ccc(/C=C2/SC(=O)N(CNc3ccc(OC)c(Cl)c3)C2=O)cc1`, the inhibition is 2.6%.
Turning to `O=C(O)c1ccc(N=Cc2ccc([N+](=O)[O-])s2)cc1`, the inhibition was 83.1% (active).
The value for `O=C1NN(c2ccccc2)C(=O)/C1=C/c1ccc(-c2ccccc2)o1` was 7.9%; that for `Cc1ccc2c(c1)C1C=CCC1C(C(=O)O)N2` (configuration not stated) was 40.3%.
For `Cc1ccc(C)n1-c1ccc(C(=O)O)c(O)c1`, the inhibition was 101% (active).
On to `Cc1ccsc1C=Nc1ccc(O)cc1`, for which the inhibition was -7%.
With `CCOc1ccc(N2C(=O)NC(=O)/C(=C\c3ccc(I)o3)C2=O)cc1`, the inhibition was 5.3%.
On to `COc1ccc(OC)c(/C=c2\sc3nc(-c4cccs4)nn3c2=O)c1`, for which the inhibition was 0.4%.
As for `CC(=O)Nc1ccc2c(c1)C1C=CCC1C(C(=O)O)N2` (configuration not stated), the inhibition was 3%.
For `COc1ccc(/C=C2/SC(=O)N(CC(=O)Nc3ccc(C)c(C)c3)C2=O)cc1OC`, the inhibition is 3.6%.
For the molecule `Cc1ccc(S(=O)(=O)NCC(C)NS(=O)(=O)c2ccc(C)cc2)cc1` (configuration not stated), the inhibition is 69.6% (active).
The value for `COc1ccc(-n2c(O)c(/C=C3\C=CC=N3)c(=O)[nH]c2=O)cc1` was 2.1%; that for `CCSc1nc(-c2cccs2)nc2c1c(=O)n(C)c(=O)n2C` was -4.4%.
For `O=c1/c(=C\c2ccc(-c3cccc(Cl)c3)o2)sc2nc3ccccc3n12`, the inhibition is 0.1%.
Regarding `COc1ccc(/C=C/C(=O)Nc2ccc(C)c([N+](=O)[O-])c2)cc1OC`, the inhibition is -0.5%.
Regarding `O=C1C=Cc2ccccc2/C1=N/Oc1ccc2noc3c2c1C(=O)c1ccccc1-3`, the inhibition was 65.3% (active).
